Test results published in ChEMBL document CHEMBL3988442, “University of Dundee, Small-Polar-MMV Screening Library” (2021).
For part of these data: Potency and affinity values are given separately.

Columns and labels:
Set-up in all cases: scale not given: direction of the effect not stated beside the values
[1] = molecular target: Protein translocase subunit SecA (Escherichia coli (strain K12)) (UniProt P10408); experiment: Assay to Identify E. coli SecA ATPase Inhibitors; format: functional; conditions: 30 µM
[2] = molecular target: T1, Ubiquitin-activating enzyme e1, putative (Leishmania donovani (strain BPK282A1)) (UniProt E9BSI1); experiment: Leishmania donovani Ubiquitin Activating Enzyme (LdE1); format: functional; conditions: 30 µM
T1 sequence (whole entry): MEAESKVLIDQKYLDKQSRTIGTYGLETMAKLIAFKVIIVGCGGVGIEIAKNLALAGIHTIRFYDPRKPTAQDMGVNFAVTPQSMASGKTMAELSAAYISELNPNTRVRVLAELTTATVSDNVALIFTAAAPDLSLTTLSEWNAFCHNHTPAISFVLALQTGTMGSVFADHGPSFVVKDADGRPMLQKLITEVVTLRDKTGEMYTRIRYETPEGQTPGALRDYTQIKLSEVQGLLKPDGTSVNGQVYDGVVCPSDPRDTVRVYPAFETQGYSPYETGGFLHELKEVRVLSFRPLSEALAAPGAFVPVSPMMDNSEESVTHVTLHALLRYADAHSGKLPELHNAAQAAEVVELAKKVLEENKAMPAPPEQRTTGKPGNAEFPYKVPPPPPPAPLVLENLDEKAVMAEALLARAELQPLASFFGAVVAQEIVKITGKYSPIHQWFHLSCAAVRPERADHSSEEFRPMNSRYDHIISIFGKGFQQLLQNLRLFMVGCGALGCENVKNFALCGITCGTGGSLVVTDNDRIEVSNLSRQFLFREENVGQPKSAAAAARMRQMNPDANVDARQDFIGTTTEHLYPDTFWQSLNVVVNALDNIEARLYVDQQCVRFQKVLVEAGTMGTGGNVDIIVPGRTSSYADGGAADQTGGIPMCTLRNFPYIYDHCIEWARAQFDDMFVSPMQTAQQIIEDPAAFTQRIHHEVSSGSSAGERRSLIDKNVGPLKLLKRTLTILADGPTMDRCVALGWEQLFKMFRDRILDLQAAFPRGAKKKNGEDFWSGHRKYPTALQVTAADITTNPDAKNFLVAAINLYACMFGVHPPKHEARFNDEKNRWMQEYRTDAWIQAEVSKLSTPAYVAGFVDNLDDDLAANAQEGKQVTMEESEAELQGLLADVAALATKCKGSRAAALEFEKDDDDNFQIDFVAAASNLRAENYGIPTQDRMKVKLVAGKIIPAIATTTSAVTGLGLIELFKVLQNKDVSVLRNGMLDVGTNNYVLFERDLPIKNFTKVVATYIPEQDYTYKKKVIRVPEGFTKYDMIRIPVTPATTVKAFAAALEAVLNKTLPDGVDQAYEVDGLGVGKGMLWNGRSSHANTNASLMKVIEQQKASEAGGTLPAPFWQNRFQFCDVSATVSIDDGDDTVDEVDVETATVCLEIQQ

[3] = molecular target: AMP-activated protein kinase, AMPK (Homo sapiens) (UniProt P54646+O43741+P54619+Q9UGJ0+Q9Y478+Q13131+Q9UGI9); experiment: AMP-dependent Kinase enzyme assay. An in vitro enzyme assay that detects ADP turnover that is directly proportional to AMPK activity. This uses naive AMPK that is activated during the assay with MK-8722; format: functional; conditions: 30 µM
[4] = molecular target: Sialic acid-binding Ig-like lectin 9 (Homo sapiens) (UniProt Q9Y336); experiment: Hs-Siglec9 ALPHAscreen SOP 20170721; conditions: 10 µM
Trypanosoma cruzi = experiment: Trypanosoma cruzi phosphomannomutase and mannose-1-phosphate guanylyltransferase assay; format: functional; conditions: 10 µM
[5] = molecular target: T2, Arginase-2, mitochondrial (Homo sapiens) (UniProt P78540); experiment: in vitro enzyme assay to detect the production of urea directly proportional to the activity of Arginase II; format: functional; conditions: 33.3 µM; further: in the data most compounds retested in dose-response had high values
T2 sequence (whole entry): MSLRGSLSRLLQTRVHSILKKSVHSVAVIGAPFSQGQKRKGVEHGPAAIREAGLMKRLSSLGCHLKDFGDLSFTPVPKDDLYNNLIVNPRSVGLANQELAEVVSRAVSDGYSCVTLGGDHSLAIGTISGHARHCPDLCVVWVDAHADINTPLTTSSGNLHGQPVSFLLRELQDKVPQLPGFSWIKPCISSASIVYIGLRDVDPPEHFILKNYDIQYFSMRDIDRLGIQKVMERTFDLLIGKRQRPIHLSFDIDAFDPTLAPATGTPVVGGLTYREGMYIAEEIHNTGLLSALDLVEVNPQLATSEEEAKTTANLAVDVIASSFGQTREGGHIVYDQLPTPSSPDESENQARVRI

[6] = molecular target: T3, Proteasome subunit beta (Trypanosoma cruzi) (UniProt O96673); experiment: Trypanosoma cruzi proteasome chymotrypsin-like activity (TcProtChymo) assay.; further: in the data most compounds retested in dose-response had high values; format: functional; conditions: 9.37 µM
T3 sequence (whole entry): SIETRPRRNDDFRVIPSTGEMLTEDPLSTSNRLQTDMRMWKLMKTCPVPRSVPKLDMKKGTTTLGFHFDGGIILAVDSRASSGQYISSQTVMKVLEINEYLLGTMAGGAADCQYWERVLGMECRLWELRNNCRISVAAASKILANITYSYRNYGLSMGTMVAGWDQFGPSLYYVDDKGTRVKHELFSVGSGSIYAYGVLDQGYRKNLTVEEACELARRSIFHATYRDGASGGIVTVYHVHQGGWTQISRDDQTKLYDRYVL

Homo sapiens = organism: Homo sapiens; experiment: To identify inhibition of the IFN signalling (Jak-Stat) pathway via expression of an eGFP reporter gene under the control of an IFN-stimulated response element (ISRE) containing MxA promoter.; format: functional; conditions: 30 µM
[7] = molecular target: T4, Tyrosyl-tRNA synthetase, putative (Trypanosoma cruzi (strain CL Brener)) (UniProt Q4DSP6); experiment: Trypanosoma cruzi tyrosyl tRNA synthetase (TcYRS) _High Tyrosine SOP; format: functional; conditions: 30 µM; further: in the data most compounds retested in dose-response had high values
T4 sequence (whole entry): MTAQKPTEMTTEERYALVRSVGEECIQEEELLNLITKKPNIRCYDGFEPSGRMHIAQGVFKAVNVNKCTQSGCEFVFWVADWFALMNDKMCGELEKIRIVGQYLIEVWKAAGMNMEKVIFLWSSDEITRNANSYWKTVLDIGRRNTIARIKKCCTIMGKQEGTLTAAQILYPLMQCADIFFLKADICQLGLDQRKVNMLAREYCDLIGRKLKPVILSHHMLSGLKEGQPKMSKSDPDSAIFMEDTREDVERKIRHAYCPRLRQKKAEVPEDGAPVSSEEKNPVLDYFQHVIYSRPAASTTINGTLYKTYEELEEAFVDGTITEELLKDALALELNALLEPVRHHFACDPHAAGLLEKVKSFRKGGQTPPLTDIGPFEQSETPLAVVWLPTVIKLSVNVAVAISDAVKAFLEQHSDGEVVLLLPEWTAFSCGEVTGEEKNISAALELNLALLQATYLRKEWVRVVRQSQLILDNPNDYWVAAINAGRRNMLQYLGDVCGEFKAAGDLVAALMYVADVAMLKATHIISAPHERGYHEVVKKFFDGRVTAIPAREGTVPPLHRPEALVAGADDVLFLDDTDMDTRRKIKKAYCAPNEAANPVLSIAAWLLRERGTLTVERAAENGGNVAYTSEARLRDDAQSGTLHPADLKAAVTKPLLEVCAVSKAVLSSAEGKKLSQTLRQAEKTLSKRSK

[8] = molecular target: T4, Tyrosyl-tRNA synthetase, putative (Trypanosoma cruzi (strain CL Brener)); experiment: Trypanosoma cruzi tyrosyl tRNA synthetase (TcYRS) SOP; format: functional; conditions: 30 µM
[9] = molecular target: Chromo domain-containing protein 1 (Saccharomyces cerevisiae (strain ATCC 204508 / S288c) (Baker's yeast)) (UniProt P32657); experiment: ScCHD-1 Enzyme Inhibition Assay; format: functional; conditions: 30 µM; further: in the data most compounds retested in dose-response had high values
Chain of Chromo domain-containing protein 1 (Saccharomyces cerevisiae (strain ATCC 204508 / S288c) (Baker's yeast)) (P32657 whole entry, the tested form may be a part): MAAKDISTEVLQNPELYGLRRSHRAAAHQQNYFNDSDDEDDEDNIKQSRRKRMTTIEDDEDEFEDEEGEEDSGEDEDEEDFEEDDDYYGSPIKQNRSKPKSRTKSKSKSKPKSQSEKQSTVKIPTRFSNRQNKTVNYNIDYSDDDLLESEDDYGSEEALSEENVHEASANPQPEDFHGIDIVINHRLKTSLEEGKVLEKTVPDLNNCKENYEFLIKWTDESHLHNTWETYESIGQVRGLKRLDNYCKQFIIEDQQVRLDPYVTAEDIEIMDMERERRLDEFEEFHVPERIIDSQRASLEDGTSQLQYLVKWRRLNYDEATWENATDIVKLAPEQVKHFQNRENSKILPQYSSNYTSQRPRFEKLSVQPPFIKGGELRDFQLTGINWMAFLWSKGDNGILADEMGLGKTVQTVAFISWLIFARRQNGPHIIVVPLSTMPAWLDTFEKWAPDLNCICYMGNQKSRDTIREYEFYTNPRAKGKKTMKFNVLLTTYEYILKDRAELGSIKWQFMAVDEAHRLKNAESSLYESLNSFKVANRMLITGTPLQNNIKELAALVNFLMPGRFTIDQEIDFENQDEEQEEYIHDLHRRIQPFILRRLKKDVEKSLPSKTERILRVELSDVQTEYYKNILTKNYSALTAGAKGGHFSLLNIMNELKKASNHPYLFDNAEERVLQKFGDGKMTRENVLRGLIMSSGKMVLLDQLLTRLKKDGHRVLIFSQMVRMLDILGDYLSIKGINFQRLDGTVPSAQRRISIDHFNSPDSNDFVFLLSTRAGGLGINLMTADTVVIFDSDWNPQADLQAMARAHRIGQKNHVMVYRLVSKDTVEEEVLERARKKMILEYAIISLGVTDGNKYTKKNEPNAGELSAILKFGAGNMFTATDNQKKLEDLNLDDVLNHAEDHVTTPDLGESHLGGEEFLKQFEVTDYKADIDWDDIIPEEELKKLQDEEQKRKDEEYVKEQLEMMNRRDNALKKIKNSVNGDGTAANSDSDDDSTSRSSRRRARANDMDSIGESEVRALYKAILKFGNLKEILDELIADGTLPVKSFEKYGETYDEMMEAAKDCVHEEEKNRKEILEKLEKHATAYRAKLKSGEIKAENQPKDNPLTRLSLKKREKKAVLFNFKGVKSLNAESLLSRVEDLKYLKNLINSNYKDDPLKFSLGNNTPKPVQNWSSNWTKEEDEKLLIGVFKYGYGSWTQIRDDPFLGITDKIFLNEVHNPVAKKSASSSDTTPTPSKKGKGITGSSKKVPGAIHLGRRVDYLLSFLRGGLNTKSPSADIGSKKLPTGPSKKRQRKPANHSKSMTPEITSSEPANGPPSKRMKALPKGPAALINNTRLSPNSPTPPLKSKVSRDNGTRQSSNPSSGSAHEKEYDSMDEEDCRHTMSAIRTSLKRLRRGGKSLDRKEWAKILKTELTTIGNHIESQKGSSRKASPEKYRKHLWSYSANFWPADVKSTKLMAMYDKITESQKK

Chain of Protein translocase subunit SecA (Escherichia coli (strain K12)) (P10408 whole entry): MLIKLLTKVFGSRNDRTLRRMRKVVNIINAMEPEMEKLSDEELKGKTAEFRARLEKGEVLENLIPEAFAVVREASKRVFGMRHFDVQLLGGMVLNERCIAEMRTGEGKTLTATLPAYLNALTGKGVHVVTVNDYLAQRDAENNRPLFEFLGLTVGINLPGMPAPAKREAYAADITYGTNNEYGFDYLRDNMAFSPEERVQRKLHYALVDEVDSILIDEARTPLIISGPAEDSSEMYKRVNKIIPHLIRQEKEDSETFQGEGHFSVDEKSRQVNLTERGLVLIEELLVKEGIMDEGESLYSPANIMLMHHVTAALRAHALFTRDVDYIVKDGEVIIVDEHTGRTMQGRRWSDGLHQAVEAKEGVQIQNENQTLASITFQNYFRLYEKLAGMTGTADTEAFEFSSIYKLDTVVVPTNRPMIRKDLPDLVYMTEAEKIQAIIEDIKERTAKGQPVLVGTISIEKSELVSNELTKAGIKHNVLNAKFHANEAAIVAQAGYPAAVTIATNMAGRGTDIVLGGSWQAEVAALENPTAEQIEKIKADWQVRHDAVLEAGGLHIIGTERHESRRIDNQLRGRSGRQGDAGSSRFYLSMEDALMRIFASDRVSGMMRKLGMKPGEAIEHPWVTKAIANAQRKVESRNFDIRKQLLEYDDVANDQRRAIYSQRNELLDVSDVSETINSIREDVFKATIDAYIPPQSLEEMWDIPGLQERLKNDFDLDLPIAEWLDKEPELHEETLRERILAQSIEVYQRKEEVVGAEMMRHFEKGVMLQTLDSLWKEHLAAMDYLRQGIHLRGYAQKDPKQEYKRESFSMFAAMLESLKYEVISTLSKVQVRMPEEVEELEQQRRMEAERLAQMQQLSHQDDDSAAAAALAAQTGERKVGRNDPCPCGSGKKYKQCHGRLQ
Chain of Sialic acid-binding Ig-like lectin 9 (Homo sapiens) (Q9Y336 whole entry): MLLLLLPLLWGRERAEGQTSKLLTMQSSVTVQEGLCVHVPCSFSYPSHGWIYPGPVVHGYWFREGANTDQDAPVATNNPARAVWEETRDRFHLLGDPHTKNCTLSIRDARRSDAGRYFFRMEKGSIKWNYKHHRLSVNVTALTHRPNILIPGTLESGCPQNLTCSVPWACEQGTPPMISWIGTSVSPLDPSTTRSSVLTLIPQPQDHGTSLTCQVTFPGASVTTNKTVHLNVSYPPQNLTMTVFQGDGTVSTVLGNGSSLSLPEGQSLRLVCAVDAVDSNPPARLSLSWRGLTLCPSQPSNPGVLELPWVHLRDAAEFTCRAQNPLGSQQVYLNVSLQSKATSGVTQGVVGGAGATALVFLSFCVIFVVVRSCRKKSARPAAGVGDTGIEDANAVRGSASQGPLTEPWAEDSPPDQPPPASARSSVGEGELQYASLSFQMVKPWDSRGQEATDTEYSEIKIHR

Structure (SMILES) | Percent Effect [1] [%] | Percent Effect [2] [%] | Percent Effect [3] [%] | Percent Effect [4] [%] | Percent Effect (Trypanosoma cruzi) [%] | Percent Effect [5] [%] | Percent Effect [6] [%] | Percent Effect (Homo sapiens) [%] | Percent Effect [7] [%] | Percent Effect [8] [%] | Percent Effect [9] [%]
Cc1cccc(CNC(CN2CCN(C)CC2)c2ccccc2)c1 (stereo unspecified) | -2.61 | 8.11 | -13.3 | 17.7 | 3.23 | 29.5 | 7.3 | 25.7 | 5.38 | 11.1 | -5.02
Cc1ccsc1C(=O)N1CC(C(=O)N2CCOCC2)C2(CCOCC2)C1 (stereo unspecified) | -7 | 2.6 | 117 | -9.65 | -8.38 | 0.645 | 13.1 | 0.0644 | -4.23 | -8.97 | -5.38
Cc1noc(C(C)N2CCN(CCCN3CCCC3=O)CC2)n1 (stereo unspecified) | -1.22 | 21.6 | 32.3 | 1.61 | 1.23 | -8.02 | 19.5 | 9.12 | 7.39 | 23.5 | -15.8
Fc1ccc(CNCC2OCCc3cn(CC4CC4)nc32)cc1 (stereo unspecified) | -3.44 | 0 | 12.4 | 6.39 | 2.05 | -4.78 | 12.4 | 9.33 | 3.24 | 7.69 | 8.43
CCOc1ncccc1C(=O)NCCN(CC)C1CC1 | -6.27 | 3.8 | 1.07 | -1.89 | -0.103 | 5.38 | 8.75 | 5.7 | 1.04 | 0 | -23.1
O=C(Cc1csc(-c2ccco2)n1)N1CCN(c2cnccn2)CC1 | -3.21 | 13.9 | -1.6 | 4.73 | 0.718 | -1.94 | 17.5 | 13.5 | 11.5 | 22.8 | -30.1
O=C(Nc1cnccn1)[C@H]1COC[C@H]2CN(C3CCCC3)C[C@H]21 | -0.257 | 2.7 | -0.6 | 0.701 | 4.88 | 2.92 | -0.0845 | -10.3 | 3.96 | -1.22 | -1.78
Cc1c(NC(=O)NCC(C)N2CCOCC2)cccc1OC(F)F (stereo unspecified) | -4.46 | 8.11 | 0.188 | 0.607 | 0.391 | 2.5 | 8.03 | -7.17 | 14.8 | -3.66 | -5.4
CN(CC(=O)N1CCN(c2ccccc2F)CC1)c1cnccn1 | -1.13 | 16.2 | -1.85 | 4.66 | -0.0929 | -5.73 | 6.82 | 12.1 | 5.94 | 15.8 | -7.13
O=c1[nH]c(CN(Cc2ccco2)C2CCCC2)nc2ccccc12 | -2.15 | 18.2 | 7.19 | 1.72 | 3.75 | 0.712 | 10.5 | 26.1 | 8.74 | 24.4 | -9.34
Cc1ccc(NC(=O)N2CCN(Cc3noc(C4CC4)n3)CC2)cc1 | -10.7 | -1.27 | 5.38 | -5.9 | -3.38 | -4.09 | 10.1 | 10.8 | -1.04 | -5.06 | -24.6
O=C([C@H]1COC[C@H]2CN(C3CCCC3)C[C@H]21)N1CCCCO1 | -1.86 | 0 | 2.27 | 5.11 | -0.579 | -51.4 | 2.39 | -22.5 | 0 | -5 | -3.46
Cc1ccccc1CSc1nc(N)cc(N2CC[C@@H](O)C2)n1 | -5.3 | 16.2 | -11.2 | 22.8 | 7.33 | -3.23 | 11.4 | 28.7 | 20.4 | 30.9 | -7.45
Cn1ccnc1-c1ccccc1C(=O)N1CCc2c(nc(N)[nH]c2=O)C1 | -3.72 | 7.79 | 3.19 | 4.47 | -2.06 | -6.9 | 16.8 | 5.31 | 4.3 | 11.1 | 3.09
CNS(=O)(=O)c1ccc(C(=O)NC2CCOc3ccccc32)o1 (stereo unspecified) | -5.29 | 18.4 | 0.291 | 1.37 | 0.682 | -3.55 | 11.8 | 17.5 | 2.13 | 18.2 | -7.69
O=C1OCCN1CCc1nc(-c2cc3c4c(c2)CC(=O)N4CCC3)cs1 | -8.45 | 0 | 4.43 | -2.26 | -7.87 | -0.712 | 9.97 | 47.2 | 0.971 | 0 | -5.4
CCn1c(CN2CCN(CC(N)=O)CC2)nc2c(F)cccc21 | -3.22 | 5.26 | 7.34 | 6.21 | 8.84 | -2.3 | 1.34 | -11.4 | 7.35 | 9.76 | -5.52
CC(=O)NCC(=O)N1C[C@H](OCc2cccnc2)[C@H]2COC[C@H]21 | -4.16 | 2.7 | 1.91 | 2.9 | -4.49 | 2.5 | 12.3 | 5.47 | 4.95 | 6.1 | -2.54
CCCc1nc(CN2CCOC(CNc3cccnn3)C2)cs1 (stereo unspecified) | -3.31 | 2.7 | -3.87 | 5.09 | -0.849 | -5.61 | 10.3 | 7.16 | 14.3 | 30.9 | -7.47
COc1nccc(N2CCN(Cc3ccc(C)cc3)C(=O)C2)c1C#N | -1.96 | 15.6 | -4.99 | 5.78 | 8.16 | -33.1 | 13.3 | -2.81 | 8.6 | 21 | 9
Cc1[nH]nc2ncc(C(=O)N3CCN(CC(C)C)CC3)cc12 | -2.98 | 15.8 | 10.4 | -2.95 | 7.56 | -3.24 | 7.36 | -2.6 | 8.37 | 23.5 | -7.62
